Results published in PubChem BioAssay (Tox21).
Records with an inconclusive call do not appear. Where a call stands in place of a potency, no number is given. Values without a mark were called inactive. Active and inactive are the calls of the source. Calls follow the shape of the dose curve; as a rule, active = well fitted curve in the direction sought with a large enough effect in the repeat runs; inconclusive = weak or mixed curves; inactive = no such curve, though single readings can be large; an effect the other way counts as inactive or inconclusive. Where a SMILES comes first, the peptide text is derived from it. [ ]: non-standard residue; d: D form. pGlu = O=C1CC[C@@H](C(=O)O)N1

Experiments:
[1] = target: Cytochrome P450 2C19 (Homo sapiens) (UniProt P33261); assay: Cytochrome P450 Family 2 Subfamily C Member 19 (CYP2C19) small molecule antagonists: luciferase reporter qHTS assay (AID 1671197); also: nearly all actives have a fitted effect of over 65% in size; also: potency is read from the fitted curve at half-maximal effect; as to activity change, negative = inhibition: series mostly up to about 120 µM
Outline: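 Relative luminescence units recorded 20 min after the detection reagent stopped a 1 h, 37C CYP2C19 reaction on proluciferin substrate, which was started by NADPH regeneration following 10 min room-temperature compound preincubation; ketoconazole positive control.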

[2] = target: Cytochrome P450 2C9 (Homo sapiens) (UniProt P11712); assay: Cytochrome P450 Family 2 Subfamily C Member 9 (CYP2C9) small molecule antagonists: luciferase reporter qHTS assay (AID 1671198); also: nearly all actives have a fitted effect of over 50% in size; also: potency is read from the fitted curve at half-maximal effect; as to activity change, negative = inhibition: series mostly up to about 120 µM
Outline: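 CYP2C9 activity was measured with a P450-Glo proluciferin substrate. Enzyme–substrate mix was held with compound for 10 min at room temperature, then NADPH regeneration solution was added for 1 h at 37C. Luciferin product was read as luminescence.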

[3] = target: Cytochrome P450 1A2 (Homo sapiens) (UniProt P05177); assay: Cytochrome P450 Family 1 Subfamily A Member 2 (CYP1A2) small molecule antagonists: luciferase reporter qHTS assay (AID 1671199); also: nearly all actives have a fitted effect of over 50% in size; also: potency is read from the fitted curve at half-maximal effect; as to activity change, negative = inhibition: series mostly up to about 120 µM
Outline: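 Inhibition of CYP1A2 conversion of proluciferin to luciferin, detected by luminescence. Reaction run 1 h at room temperature with NADPH regeneration after brief compound preincubation.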

[4] = target: Voltage-gated inwardly rectifying potassium channel KCNH2 (Homo sapiens) (UniProt Q12809); assay: Human Ether-a-go-go-Related Gene (hERG) channel small molecule antagonists: fluorescence cell-based qHTS assay (AID 1671200);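 also: hERG-expressing U2OS cells given a thallium stimulus after FluxOR II dye loading; series mostly up to about 77 µM; nearly all actives have a fitted effect of over 50% in size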
Outline: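 Fluorescence at 540 nm emission (480 nm excitation) was recorded kinetically for 2 min at 1-second intervals once the thallium-containing stimulus reached cells previously loaded with FluxOR II dye.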

[5] = target: Cytochrome P450 3A4 (Homo sapiens) (UniProt P08684); assay: Cytochrome P450 Family 3 Subfamily A Member 4 (CYP3A4) small molecule antagonists: luciferase reporter qHTS assay (AID 1671201); also: nearly all actives have a fitted effect of over 50% in size; also: potency is read from the fitted curve at half-maximal effect; as to activity change, negative = inhibition: series mostly up to about 120 µM
Outline: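 qHTS, 1536-well. CYP3A4 + proluciferin substrate, cpd 10 min RT → NADPH regen 1 h RT → detection reagent 20 min → luminescence (RLU). Ketoconazole positive control.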

Chain of Cytochrome P450 1A2 (Homo sapiens) (P05177 whole entry, looked up): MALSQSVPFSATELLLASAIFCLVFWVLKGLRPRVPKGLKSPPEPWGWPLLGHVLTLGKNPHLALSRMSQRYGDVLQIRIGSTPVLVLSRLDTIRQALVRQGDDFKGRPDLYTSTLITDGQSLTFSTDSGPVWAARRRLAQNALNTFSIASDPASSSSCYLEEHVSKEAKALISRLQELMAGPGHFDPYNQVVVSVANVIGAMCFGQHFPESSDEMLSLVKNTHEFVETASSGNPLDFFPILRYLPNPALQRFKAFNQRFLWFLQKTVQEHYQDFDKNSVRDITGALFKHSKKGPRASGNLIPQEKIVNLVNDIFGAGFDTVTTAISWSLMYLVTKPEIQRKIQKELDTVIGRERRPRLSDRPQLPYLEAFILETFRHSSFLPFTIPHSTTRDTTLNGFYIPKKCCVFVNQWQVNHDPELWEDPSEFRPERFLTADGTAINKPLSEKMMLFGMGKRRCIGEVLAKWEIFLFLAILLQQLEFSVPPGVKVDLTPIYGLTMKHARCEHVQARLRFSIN
Chain of Cytochrome P450 2C9 (Homo sapiens) (P11712 whole entry, looked up): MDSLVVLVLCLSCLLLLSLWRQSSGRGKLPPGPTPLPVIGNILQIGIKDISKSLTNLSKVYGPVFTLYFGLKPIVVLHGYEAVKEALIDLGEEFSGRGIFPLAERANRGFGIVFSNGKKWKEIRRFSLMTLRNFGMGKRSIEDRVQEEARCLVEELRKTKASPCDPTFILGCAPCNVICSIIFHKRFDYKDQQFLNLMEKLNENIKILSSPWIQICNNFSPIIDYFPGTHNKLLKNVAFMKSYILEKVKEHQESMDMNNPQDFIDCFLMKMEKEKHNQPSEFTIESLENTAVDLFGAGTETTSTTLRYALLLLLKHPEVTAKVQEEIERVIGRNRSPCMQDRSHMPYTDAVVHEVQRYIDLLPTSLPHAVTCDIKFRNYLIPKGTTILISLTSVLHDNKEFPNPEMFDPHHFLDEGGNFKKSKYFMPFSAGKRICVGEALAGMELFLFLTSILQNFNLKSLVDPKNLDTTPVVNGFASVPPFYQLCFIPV
Chain of Voltage-gated inwardly rectifying potassium channel KCNH2 (Homo sapiens) (Q12809 whole entry, looked up): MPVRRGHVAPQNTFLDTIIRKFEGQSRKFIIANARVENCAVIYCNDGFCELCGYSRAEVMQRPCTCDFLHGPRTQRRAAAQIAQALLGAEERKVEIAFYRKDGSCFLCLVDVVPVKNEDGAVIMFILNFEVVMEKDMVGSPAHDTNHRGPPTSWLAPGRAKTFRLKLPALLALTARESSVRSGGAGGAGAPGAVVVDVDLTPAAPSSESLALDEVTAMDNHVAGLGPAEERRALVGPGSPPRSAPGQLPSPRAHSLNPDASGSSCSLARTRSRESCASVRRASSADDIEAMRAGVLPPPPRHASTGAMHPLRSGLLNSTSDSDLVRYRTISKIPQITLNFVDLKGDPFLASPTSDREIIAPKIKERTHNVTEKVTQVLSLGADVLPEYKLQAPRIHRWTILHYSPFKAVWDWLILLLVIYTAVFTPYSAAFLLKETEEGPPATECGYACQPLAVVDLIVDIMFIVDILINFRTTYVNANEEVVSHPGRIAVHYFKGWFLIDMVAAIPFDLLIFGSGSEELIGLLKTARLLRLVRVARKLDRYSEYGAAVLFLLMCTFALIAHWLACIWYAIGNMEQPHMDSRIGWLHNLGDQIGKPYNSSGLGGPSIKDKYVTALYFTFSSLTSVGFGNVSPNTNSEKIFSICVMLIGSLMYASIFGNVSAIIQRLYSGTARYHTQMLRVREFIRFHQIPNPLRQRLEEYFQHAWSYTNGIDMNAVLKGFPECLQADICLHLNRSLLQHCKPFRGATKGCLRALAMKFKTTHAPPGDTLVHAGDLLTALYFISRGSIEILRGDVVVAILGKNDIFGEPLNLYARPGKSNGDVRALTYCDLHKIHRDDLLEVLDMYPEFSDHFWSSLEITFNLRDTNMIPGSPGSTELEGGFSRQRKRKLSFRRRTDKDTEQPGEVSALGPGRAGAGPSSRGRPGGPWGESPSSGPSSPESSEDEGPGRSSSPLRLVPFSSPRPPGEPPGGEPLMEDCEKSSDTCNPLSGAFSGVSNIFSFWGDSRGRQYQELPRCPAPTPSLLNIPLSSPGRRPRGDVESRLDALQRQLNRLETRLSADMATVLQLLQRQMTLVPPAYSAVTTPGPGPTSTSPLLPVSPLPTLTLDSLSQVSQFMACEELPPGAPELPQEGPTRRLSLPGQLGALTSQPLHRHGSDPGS
Chain of Cytochrome P450 2C19 (Homo sapiens) (P33261 whole entry, looked up): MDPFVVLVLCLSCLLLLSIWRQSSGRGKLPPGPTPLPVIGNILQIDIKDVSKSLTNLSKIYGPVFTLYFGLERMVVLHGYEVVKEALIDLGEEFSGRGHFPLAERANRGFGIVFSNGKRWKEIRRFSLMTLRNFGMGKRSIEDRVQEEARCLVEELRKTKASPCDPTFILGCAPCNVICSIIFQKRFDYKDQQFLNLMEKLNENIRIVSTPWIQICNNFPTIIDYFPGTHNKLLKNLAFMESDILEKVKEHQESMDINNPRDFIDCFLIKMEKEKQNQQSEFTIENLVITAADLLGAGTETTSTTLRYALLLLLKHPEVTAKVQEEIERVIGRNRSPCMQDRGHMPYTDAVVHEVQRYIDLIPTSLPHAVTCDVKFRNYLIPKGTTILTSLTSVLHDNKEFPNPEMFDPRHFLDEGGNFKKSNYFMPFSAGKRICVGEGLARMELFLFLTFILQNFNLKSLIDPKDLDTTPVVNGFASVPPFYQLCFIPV
Chain of Cytochrome P450 3A4 (Homo sapiens) (P08684 whole entry, looked up): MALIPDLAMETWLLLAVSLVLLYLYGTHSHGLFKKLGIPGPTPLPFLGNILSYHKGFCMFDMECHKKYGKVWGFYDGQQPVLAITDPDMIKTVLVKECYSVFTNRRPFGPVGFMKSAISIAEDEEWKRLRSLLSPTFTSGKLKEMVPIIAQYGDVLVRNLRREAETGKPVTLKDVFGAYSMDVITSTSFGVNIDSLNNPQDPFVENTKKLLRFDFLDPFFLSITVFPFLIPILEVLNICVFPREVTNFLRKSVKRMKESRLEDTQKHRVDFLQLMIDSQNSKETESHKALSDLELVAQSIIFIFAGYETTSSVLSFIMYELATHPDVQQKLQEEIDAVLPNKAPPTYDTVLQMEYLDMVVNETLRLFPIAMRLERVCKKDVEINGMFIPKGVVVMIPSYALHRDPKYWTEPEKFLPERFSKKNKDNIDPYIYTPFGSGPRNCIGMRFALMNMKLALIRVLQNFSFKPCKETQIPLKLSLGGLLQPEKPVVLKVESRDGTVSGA

Compound	Potency [1]	Potency [2]	Potency [3]	Potency [4]	Potency [5]	activity change, negative = inhibition [2]	activity change, negative = inhibition [4]	activity change, negative = inhibition [5]
CCOC(=O)CCC(=O)OCC	inactive	35.6 µM (active)	inactive	inactive	inactive	–	–	–
CN(C)CCN(C)CCN(C)C	inactive	inactive	inactive	inactive	inactive	–	–	–
CCCc1ncc(C[n+]2ccccc2C)c(N)n1	inactive	inactive	inactive	inactive	inactive	–	–	–
CC[C@H]1OC(=O)[C@H](C)[C@@H](O[C@H]2C[C@@](C)(OC)[C@@H](O)[C@H](C)O2)[C@H](C)[C@@H](O[C@@H]2O[C@H](C)C[C@H](N(C)C)[C@H]2O)[C@](C)(OC)C[C@@H](C)C(=O)[C@H](C)[C@@H](O)[C@]1(C)O	63.8 µM (active)	inactive	inactive	–	–	–	–	–
[K+]	inactive	inactive	inactive	inactive	inactive	–	–	–
CN1CCN(c2cc3c(nn2)Oc2ccccc2N3C)CC1	inactive	–	inactive	–	–	2.38% [at 23.6 µM]	0.457% [at 15.8 µM]	7.5% [at 23.6 µM]
CN(C)C(=O)Oc1ccc[n+](C)c1	inactive	inactive	inactive	inactive	inactive	–	–	–
CCNC(=O)[C@@H]1CCCN1C(=O)[C@H](CCCN=C(N)N)NC(=O)[C@H](CC(C)C)NC(=O)CNC(=O)[C@H](Cc1ccc(O)cc1)NC(=O)[C@H](CO)NC(=O)[C@H](Cc1c[nH]c2ccccc12)NC(=O)[C@H](Cc1cnc[nH]1)NC(=O)[C@@H]1CCC(=O)N1 ([pGlu]HWSYGLRP-NHEt)	inactive	inactive	inactive	inactive	–	–	–	–
O=C1CCCCCCCCCCCCCCO1	inactive	–	–	–	–	–	–	–
O=C(O)CNC(=O)c1ccccc1	inactive	inactive	inactive	inactive	inactive	–	–	–
Cc1nc(C2CCCCC2)c(-c2ccc(S(N)(=O)=O)c(F)c2)o1	38.9 µM (active)	3.47 µM (active)	inactive	inactive	–	–	–	–
COc1cccc(OC)c1C(=O)N[C@@H]1C(=O)N2[C@@H]1SC(C)(C)[C@@H]2C(=O)O	inactive	inactive	inactive	inactive	inactive	–	–	–
C=C(C)C(=O)OCCOCCOCCOCCOC(=O)C(=C)C	71 µM (active)	63.3 µM (active)	63.3 µM (active)	inactive	–	–	–	–
C=C[Si](OC(C)=O)(OC(C)=O)OC(C)=O	inactive	inactive	inactive	inactive	39.9 µM (active)	–	–	–
CCCc1nn(C)c2c(=O)[nH]c(-c3cc(S(=O)(=O)N4CCN(C)CC4)ccc3OCC)nc12	inactive	30.9 µM (active)	inactive	–	–	–	–	–
CCOc1c(N2CCOCC2)cnn(C)c1=O	inactive	inactive	inactive	inactive	–	–	–	–
